In the supplement of paper PMC7411054:
Counter-ions that a name gives are not always drawn.

System: WPMY1-TP53BP1-CLTA
Experiment: lowest phenotypically active concentration; higher = less potent
Settings: treatment time: 24 h
Method in brief: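 Four wells per concentration (0.3, 1, 3 or 9 µM) were treated for 24 h in each of fifteen gene-edited reporter lines from A549, HepG2 and WPMY1 cells, then imaged live. After normalising live-cell features to solvent control wells, deviation was defined as ≥3 of 4 wells lying past the 95th percentile of control Euclidean distances. Reproducibility was defined as a median replicate Pearson correlation above the 95th percentile of non-replicates. Both had to hold for phenotypic activity.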

Q: With `C[C@@]1(CO)[C@H](O)CC[C@@]2(C)[C@H]1CC[C@H]1C[C@@H]3C[C@@]12CC[C@]3(O)CO` [Aphidicolin] as the compound, how does the “lowest phenotypically active concentration” value read?
A: 1 µM

Q: Which “lowest phenotypically active concentration” value does the source give for `COC(=O)[C@@]1(O)C[C@H]2O[C@]1(C)n1c3ccccc3c3c4c(c5c6ccccc6n2c5c31)C(=O)NC4` here?
A: ≤ 0.3 µM

Q: How did the “lowest phenotypically active concentration” value turn out when `COc1ccc(N(C(=O)Oc2c(C)cccc2C)c2ccnc(Nc3ccc(N4CCN(C)CC4)cc3)n2)c(OC)c1` was run?
A: 3 µM

Q: `COc1ccc2c(c[n+](C)c3c4cc5c(cc4ccc23)OCO5)c1OC` [Chelerythrine chloride] was tested. Which “lowest phenotypically active concentration” value did it give?
A: 9 µM

Q: With `CC(C)[C@@]1(NC(=O)[C@@H]2C[C@@H]3c4cccc5[nH]cc(c45)C[C@H]3N(C)C2)O[C@@]2(O)[C@@H]3CCCN3C(=O)[C@H](Cc3ccccc3)N2C1=O` [Dihydroergocristine mesylate] as the compound, how does the “lowest phenotypically active concentration” value read?
A: 9 µM

Q: How did the “lowest phenotypically active concentration” value turn out when `C[C@]12CC[C@H]3[C@@H](CC[C@]4(O)C[C@@H](O)CC[C@]34C=O)[C@@]1(O)CC[C@@H]2C1=CC(=O)OC1` [Strophanthidin] was run?
A: ≤ 0.3 µM

Q: Which “lowest phenotypically active concentration” value does the source give for `C=C1[C@@H](O)C2C=CC[C@H](C)C(=O)[C@](C)(O)C=C[C@@H](OC(C)=O)[C@]23C(=O)N[C@H](Cc2ccccc2)[C@@H]3[C@@H]1C` (stereo partly specified) [Cytochalasin D] here?
A: ≤ 0.3 µM

Q: For `COc1ccc(C[C@H]2NC[C@H](O)[C@H]2OC(C)=O)cc1` [Anisomycin], which “lowest phenotypically active concentration” value is on record?
A: ≤ 0.3 µM

Q: How did the “lowest phenotypically active concentration” value turn out when `C[C@@H]1CC[C@H]2[C@@H](C)C(=O)O[C@@H]3O[C@@]4(C)CC[C@@H]1[C@]32OO4` [Artemisinin] was run?
A: 1 µM

Q: `O=C1NC(=O)c2c1c1c3ccccc3n3c1c1c2c2ccccc2n1C1CCC3O1` was tested. Which “lowest phenotypically active concentration” value did it give?
A: 9 µM

Q: For `Cc1sc2c(c1C)C(c1ccc(Cl)cc1)=N[C@@H](CC(=O)OC(C)(C)C)c1nnc(C)n1-2`, which “lowest phenotypically active concentration” value is on record?
A: ≤ 0.3 µM

Q: With `CN1C[C@H](C(=O)N[C@]2(C)O[C@@]3(O)[C@@H]4CCCN4C(=O)[C@H](Cc4ccccc4)N3C2=O)C[C@@H]2c3cccc4[nH]cc(c34)C[C@H]21.CN1C[C@H](C(=O)N[C@]2(C)O[C@@]3(O)[C@@H]4CCCN4C(=O)[C@H](Cc4ccccc4)N3C2=O)C[C@@H]2c3cccc4[nH]cc(c34)C[C@H]21` [dihydroergotamine] as the compound, how does the “lowest phenotypically active concentration” value read?
A: 9 µM

Q: How did the “lowest phenotypically active concentration” value turn out when `C[C@@]12C(=O)OC(=O)[C@]1(C)[C@H]1CC[C@@H]2O1` [Cantharidin] was run?
A: 3 µM

Q: With `COc1cc2c(c(OC)c1OC)-c1ccc(OC)c(=O)cc1[C@@H](NC(C)=O)CC2` [colchicine] as the compound, how does the “lowest phenotypically active concentration” value read?
A: ≤ 0.3 µM

Q: For `CC(C)(O)[C@H]1O[C@H]2CC[C@@]3(C)[C@@](O)(CC[C@H]4Cc5c([nH]c6ccccc56)[C@@]43C)C2=CC1=O` [paxilline], which “lowest phenotypically active concentration” value is on record?
A: 9 µM

Q: `N#CC(C#N)=NNc1cccc(Cl)c1` was tested. Which “lowest phenotypically active concentration” value did it give?
A: 3 µM

Q: For `CCN1CCN(C(=O)Cc2ccc(Nc3ncc(F)c(Nc4ccc(C(=O)Nc5ccccc5Cl)cc4)n3)cc2)CC1`, which “lowest phenotypically active concentration” value is on record?
A: 1 µM

Q: With `CCn1cnc2c(Nc3cccc(Cl)c3)nc(N[C@H]3CCCC[C@H]3N)nc21` as the compound, how does the “lowest phenotypically active concentration” value read?
A: 1 µM

Q: `O=C(Nc1ccncc1)C(=O)c1cn(Cc2ccc(Cl)cc2)c2ccccc12` [Indibulin] was tested. Which “lowest phenotypically active concentration” value did it give?
A: ≤ 0.3 µM

Q: With `CC[C@@H](C(=O)[C@@H](C)[C@@H](O)[C@H](C)[C@@H]1O[C@@H]([C@@H](CC)C(=O)O)CC[C@@H]1C)[C@H]1O[C@]2(C=C[C@@H](O)[C@]3(CC[C@@](C)([C@H]4CC[C@](O)(CC)[C@H](C)O4)O3)O2)[C@H](C)C[C@@H]1C` [Salinomycin Sodium] as the compound, how does the “lowest phenotypically active concentration” value read?
A: ≤ 0.3 µM

Q: With `CN1C[C@H](C(=O)N[C@]2(C)O[C@@]3(O)[C@@H]4CCCN4C(=O)[C@H](Cc4ccccc4)N3C2=O)C=C2c3cccc4[nH]cc(c34)C[C@H]21` [ergotamine] as the compound, how does the “lowest phenotypically active concentration” value read?
A: 3 µM

Q: Which “lowest phenotypically active concentration” value does the source give for `C[C@H](CCC(=O)O)C[C@H](C)C[C@H](C)C(=O)/C=C(\O)[C@H](C)C[C@H](C)C/C=C/[C@@H](C)[C@@H](O)[C@@H](C)[C@@H](O)C[C@@H]1CC[C@@](C)([C@H]2CC[C@@](C)([C@@H](C)O)O2)O1` [Ionomycin free acid] here?
A: 9 µM

Q: For `N#CC(C#N)=NNc1ccc(OC(F)(F)F)cc1`, which “lowest phenotypically active concentration” value is on record?
A: 3 µM

Q: With `COC1=CC(C)=C[C@@H](C)[C@@H](O)[C@@H](C)CC(C)=CC=C[C@H](OC)[C@@H]([C@@H](C)[C@@H](O)[C@H](C)[C@@]2(O)C[C@@H](O)[C@H](C)[C@@H](C(C)C)O2)OC1=O` [Bafilomycin A1] as the compound, how does the “lowest phenotypically active concentration” value read?
A: 3 µM

Q: For `COc1cc([C@@H]2c3cc4c(cc3[C@H](O)[C@H]3COC(=O)[C@H]23)OCO4)cc(OC)c1OC` [Podophyllotoxin], which “lowest phenotypically active concentration” value is on record?
A: ≤ 0.3 µM

Q: `CC[C@]12C=CCN3CC[C@]4(C(=C(C(=O)OC)C1)Nc1ccccc14)[C@@H]32` [Tabersonine dichlorhydrate] was tested. Which “lowest phenotypically active concentration” value did it give?
A: 9 µM
